Experimental findings from PubChem BioAssay (Tox21) are described below.

Records with an inconclusive call do not appear. Where a call stands in place of a potency, no number is given. The source made the active and inactive calls. The call rests on the fitted dose curve; in most records, active means well fitted activation curve with a large enough effect in the signal ratio in the repeat runs (not every such curve was filed as active); inconclusive means weak or mixed curves, or effect the other way; inactive means no such curve, though single readings can be large or run the other way; the % refers to the signal ratio.
Potency means the concentration at half of the fitted maximal effect.

This assay deals with Peroxisome proliferator-activated receptor gamma (Homo sapiens) (UniProt P37231). Description: qHTS assay to identify small molecule agonists of the peroxisome proliferator-activated receptor gamma (PPARg) signaling pathway (AID 743094). Conditions: HEK293H PPARg-UAS-bla, beta-lactamase FRET ratio, 17 h; series mostly up to 57 µM. The source says: U.S. Tox21 Program National Center for Advancing Translational Sciences [NCATS] NIH Chemical Genomics Center [NCGC] U.S. Environmental Protection Agency [EPA] National Institutes of Environmental Health Sciences [NIEHS] National Toxicology Program [NTP] U.S. Food and Drug Administration [FDA] Tox21 Assay Overview: The peroxisome proliferator-activated receptors (PPARs) are lipid-activated transcription factors of the nuclear receptor superfamily with three distinct subtypes namely PPAR alpha, PPAR delta (also called PPAR beta) and PPAR gamma (PPARg). All these subtypes heterodimerize with Retinoid X receptor (RXR) and these heterodimers regulate transcription of various genes. PPAR-gamma receptor (glitazone receptor) is involved in the regulation of glucose and lipid metabolism. To identify the compounds that activate PPAR-gamma signaling, GeneBLAzer PPAR gamma UAS-bla HEK293H cell line (Invitrogen, Carlsbad, CA, USA) containing a beta-lactamase reporter gene under control of the control of an upstream activator sequence (UAS) stably integrated into HEK293H cells was used to screen Tox21 compound library.
Chain of Peroxisome proliferator-activated receptor gamma (Homo sapiens) (P37231 whole entry, looked up): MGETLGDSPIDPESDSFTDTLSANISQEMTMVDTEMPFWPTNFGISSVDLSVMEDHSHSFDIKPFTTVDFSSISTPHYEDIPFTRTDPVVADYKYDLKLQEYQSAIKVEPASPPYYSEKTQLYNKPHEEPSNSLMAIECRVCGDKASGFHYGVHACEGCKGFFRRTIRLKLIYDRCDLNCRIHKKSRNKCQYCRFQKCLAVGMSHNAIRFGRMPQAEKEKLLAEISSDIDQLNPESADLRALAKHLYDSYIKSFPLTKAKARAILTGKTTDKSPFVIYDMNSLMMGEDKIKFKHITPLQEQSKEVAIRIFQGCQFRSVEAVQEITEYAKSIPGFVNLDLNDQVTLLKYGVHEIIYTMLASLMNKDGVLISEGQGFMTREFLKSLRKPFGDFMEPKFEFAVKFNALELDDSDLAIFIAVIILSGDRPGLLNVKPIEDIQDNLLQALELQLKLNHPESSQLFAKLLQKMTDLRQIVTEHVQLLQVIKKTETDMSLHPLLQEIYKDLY
Tox21 Assay Protocol Summary: PPARg-bla cells were dispensed at 3000 cells/6uL/well in 1536-well black wall/clear bottom plates using a Multidrop Combi (Thermo Fisher Scientific, Waltham, MA) dispenser. After the assay plates were incubated at 37C and 5% CO2 for 5 h, 23 nL of compounds dissolved in DMSO, positive controls or DMSO only was transferred to the assay plate by a Pintool station (Kalypsys, San Diego, CA). The assay plates were incubated at 37C for 17 h. After 1 uL of LiveBLAzerTM B/G FRET substrate was added using a Bioraptr Flying Reagent Dispenser (FRD) workstation (Beckman Coulter, Indianapolis, IN, USA), the plates were incubated at room temperature for 1 h, and fluorescence intensity was measured by an Envision plate reader (PerkinElmer, Shelton, CT).
Turning to `CC(C)CC(C)CC(O)CC(C)C` (stereo not given), the Potency result is “inactive”.
Take `CC(C)Cc1ccc(C(C)C(=O)O)cc1` (stereo not given): the Potency entry was “inactive”.
The entry for `Nc1cccc(N)c1` is “inactive”.
Turning to `CCOCCO`, the Potency entry is “inactive”.
The entry for `O=C(O)CN(CC(=O)O)CC(=O)O` is “inactive”; for `COCCOCCOC` it is “inactive”.
The entry for `Cn1cnc2c1c(=O)[nH]c(=O)n2C` is “inactive”; for `CC1(C)O[C@@H]2[C@@H](CO[C@@]3(COS(N)(=O)=O)OC(C)(C)O[C@@H]23)O1` it is “inactive”.
The entry for `CCCCC/C(C=O)=C\c1ccccc1` is “inactive”; for `C/C=C/c1ccc(O)c(OC)c1` it is “inactive”.
As for `C=C(C)OC(C)=O`, the Potency entry was “inactive”.
For `CC(=O)c1ccc(S(=O)(=O)NC(=O)NC2CCCCC2)cc1` the value was “inactive”.
For `N[C@@H](Cc1c[nH]c2ccccc12)C(=O)O`, the Potency entry was “inactive”.
As to `CCCCOC(=O)CCCCCCCCC(=O)OCCCC`, the Potency result is “inactive”.
As for `O=C(OCc1ccccc1)c1ccccc1`, the Potency result is “inactive”.
`C[C@]12C[C@H](O)[C@H]3[C@@H](CCC4=CC(=O)CC[C@@]43C)[C@@H]1CC[C@@H]2C(=O)CO`: the Potency result was “inactive”.
For `OCCCc1ccccc1` the value was “inactive”; for `CN(C)Cc1cc(CN(C)C)c(O)c(CN(C)C)c1`, “inactive”; for `Cc1cccc2ccccc12`, “inactive”.
For `NC(N)=NC(N)=NCCc1ccccc1` the value was “inactive”.
The entry for `O=C1OC(c2ccc(O)cc2)(c2ccc(O)cc2)c2ccccc21` is “inactive”.
Regarding `CCCCCCCCOc1ccc(C(=O)c2ccccc2)c(O)c1`, the Potency entry is “inactive”.
For `CCCCCCCCCCCCCC(=O)OC(C)C` the value was “inactive”; for `CC1=C(/C=C/C(C)=C/C=C/C(C)=C/C(=O)O)C(C)(C)CCC1`, 535 nM (active); for `COc1ccccc1O`, “inactive”.
For `CCCCCCCCCCCCCCCCCC(=O)OCC(O)CO` (stereo not given), the Potency entry is “inactive”.
As to `NC(=O)c1ccc([N+](=O)[O-])cc1Cl`, the Potency entry was “inactive”.
For `CN(C)C=O` the value was “inactive”.
The entry for `CCn1cc(C(=O)O)c(=O)c2ccc(C)nc21` is “inactive”; for `COc1cc(C=O)ccc1O` it is “inactive”.
In the case of `C=CC(=O)NC(C)(C)CS(=O)(=O)O`, the Potency entry is “inactive”.
Regarding `Cc1cccc(C)c1O`, the Potency result is “inactive”.
With `COc1ccc(C(=O)c2ccccc2)c(O)c1`, the Potency result is “inactive”.
For `Cc1cnc(NC(=O)C2=C(O)c3ccccc3S(=O)(=O)N2C)s1` the value was “inactive”; for `C=CCOC(=O)CC(C)C`, “inactive”.
The entry for `CC1=NN(c2ccccc2)C(=O)C1` is “inactive”; for `CCCCNC(=O)NS(=O)(=O)c1ccc(N)cc1` it is “inactive”.
The entry for `CC(C)(C)CC(C)(C)c1ccc(O)c(-n2nc3ccccc3n2)c1` is “inactive”; for `CCCCOCCOCCOC(C)=O` it is “inactive”.
In the case of `NC(=O)N1c2ccccc2C=Cc2ccccc21`, the Potency result was “inactive”.
